Screening data (PubChem)
HepG2 viability = qHTS for Inhibitors of TGF-b: Cytotox Counterscreen | actives 0.76% (n = 410,000) | Potency, µM (doses to about 46.1 µM), actives largely listed as cytotoxic | HepG2 CAGA-GFP viability, ATP luminescence, 18 h
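CellTiter-Glo luminescence gave cytotoxicity after 18 hours at 37 degrees C. The cells were HepG2 CAGA-GFP in 1% FBS DMEM, stimulated with 500 pg/mL TGF-beta after compound addition. %Activity was normalised to no-cell wells (complete cell-killing) and DMSO (no toxicity), and curves were fitted and classified.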
DT40 TDP1 CPT = qHTS for Inhibitors of human tyrosyl-DNA phosphodiesterase 1 (TDP1): qHTS in cells in presence of CPT. chicken DT40 Tdp1-/-;hTDP1 cells + 20 nM CPT, ATP luminescence, 48 h. AID 686979, 2013. actives 12% (n = 420,000). Potency, µM (doses to about 46.2 µM), hits mostly inhibitors; further: nearly all actives have a fitted effect of over 55% in size
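Chicken DT40 Tdp1-/- cells stably complemented with human TDP1 were seeded at 400 cells/well in medium containing 20 nM camptothecin, exposed to pin-transferred compounds, and grown at 37 °C for at least 48 hr. Viability was read as ATP luminescence.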
HT1080-NT tox = qHTS for induction of synthetic lethality in tumor cells producing 2HG: qHTS for the HT-1080-NT fibrosarcoma cell line | actives 1.6% (n = 360,000) | Potency, µM (highest dose often 46.1 µM), most hits filed as cytotoxic | HT-1080-NT fibrosarcoma viability, CellTiter-Glo ATP luminescence, 48 h;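 further: NT is the 2HG producing partner of a matched IDH1 knockdown line; nearly all actives have a fitted effect of over 55% in size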
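Read-out is CellTiter-Glo luminescence after 10 minutes at room temperature, following 48 hours' compound treatment of HT-1080-NT cells (750 cells/well, RPMI, 5% FBS, 37 degrees C).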
DT40 TDP1 no CPT = qHTS for Inhibitors of human tyrosyl-DNA phosphodiesterase 1 (TDP1): qHTS in cells in absence of CPT. Potency, µM (top dose mostly 46.2 µM), hits mostly inhibitors. actives 15% (n = 420,000). DT40 Tdp1-/- hTDP1 cells, no CPT, ATP luminescence, 48 h; further: nearly all actives have a fitted effect of over 55% in size
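Seeded 400 DT40-hTDP1 cells/well (vehicle DMSO, no 20 nM CPT); pinned compounds; ≥48 hr at 37 °C; CellTiter-Glo luminescence as viability measure.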
TGFb SMAD3 inh = qHTS for Inhibitors of TGF-b; HepG2 CAGA-GFP TGF-b/SMAD3 reporter, GFP fluorescence, 18 h; TGF-beta stimulated, 500 pg/mL final; Potency, µM (series often up to 46.1 µM), most hits filed as inhibitors; actives 1.2% (n = 410,000); AID 588855, 2011; further: nearly all actives have a fitted effect of over 65% in size
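HEPG2 CAGA-GFP reporter cells (1000/well, DMEM with 1% FBS) received compounds, then recombinant TGF-beta at 500 pg/mL final for 18 hours at 37 degrees C. Per-cell GFP summed per well was normalised to unstimulated and stimulated DMSO controls before curve fitting.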
HT1080 IDH1KD tx = qHTS for induction of synthetic lethality in tumor cells producing 2HG: qHTS for the HT-1080-IDH1KD cell line. HT-1080 IDH1 knockdown viability, ATP luminescence, 48 h. Potency, µM (doses to about 46.1 µM), usual class: cytotoxic. actives 2% (n = 360,000). AID 686971, 2013
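After a 2 h attachment period, IDH1KD HT-1080 cells took pin-transferred compound for 48 h at 37 °C; ATP-based luminescence after 10 min room-temperature reagent incubation reported viability.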
Numbers stand for hits; i = inactive; ? = inconclusive; nt = no result shown; [ ] = another dose, or the depositor's remark. In the library only some 17% were active in any assay of this set; here they are far more common. The call rests on the fitted dose curve; in most records, active means well fitted curve in the direction sought with a large enough effect; inconclusive means small, poorly fitted or top-dose-only effect, or another doubt; inactive means no such curve, though single readings can be large; an effect the other way counts as inactive or inconclusive.

SMILES	HepG2 viability	DT40 TDP1 CPT	HT1080-NT tox	DT40 TDP1 no CPT	TGFb SMAD3 inh	HT1080 IDH1KD tx
Cc1ccc(NC(=O)c2cc(S(=O)(=O)N3CCc4ccccc43)cn2C)c(Cl)c1	i	?	nt	11.6µM	?	nt
Cc1cc(/C=C2\SC(=S)N(C)C2=O)c(C)n1-c1ccccc1O	i	21µM	?	8.2µM	i	?
CC(=O)Nc1ccc(-c2csc(NCc3ccccc3)n2)cc1	i	i	i	?	i	i
COc1cccc(C(=O)C2CCCN(C(=O)c3ccc(C#CC(C)(C)O)cc3)C2)c1 (stereo unspecified)	i	18µM	i	15µM	?	i
CC1(C)CC(N2CCN(Cc3ccccc3)CC2)=CC(=[N+]2CCCCC2)C1	i	0.058µM	i	0.046µM	?	?
CCC(=O)N(Cc1ccco1)c1nc(C(=O)Nc2ccc(Cl)cc2)c(C)s1	i	?	i	?	?	i
CC1(c2ccc(NC(=O)c3ccccc3F)cc2)CC1(Cl)Cl (stereo unspecified)	i	?	i	?	i	i
COc1ccc(CN(C(=S)Nc2ccccc2)C2CC(=O)N(c3ccc(Cl)cc3)C2=O)cc1 (stereo unspecified)	i	?	11.6µM	i	?	?
Cc1ccc(Cl)cc1N1CCN(C(=O)C2CCN(S(=O)(=O)c3cccnc3)CC2)CC1	i	2.9µM	?	4.6µM	i	?
O=C(O)CNC(=O)CC1S/C(=N/N=C/c2ccccc2O)NC1=O (stereo unspecified)	i	21µM	i	16µM	i	i
Cc1ccc(N2CC3=C(C2=O)C(c2ccc(Br)cc2)NC(=O)N3C)cc1 (stereo unspecified)	i	?	nt	?	i	nt
Cc1ccc(S(=O)(=O)N(C)C)cc1NC(=O)COC(=O)c1ccc2c(c1)OCCO2	i	i	i	?	?	i
Cc1c(Cl)cccc1NC(=S)NCc1cccn1C	i	?	i	?	i	i
Cc1cc(/C=C2/NC(=O)N(c3ccccc3)C2=O)c(C)n1-c1cccnc1	i	26µM	i	?	i	i
CC1(C)CC(=O)c2sc(N3CCCCC3)nc2C1	i	i	i	i	i	i
C=C1CCN(C(CC(C)C)C(=O)OC)S(=O)(=O)c2ccccc21 (stereo unspecified)	i	?	i	?	i	i
COc1ccc(C2CC(c3cccs3)n3nc(N)nc3N2)cc1 (stereo unspecified)	i	23µM	i	?	i	i
O=C(N/N=C(\CC(=O)c1cccs1)C(F)(F)F)c1cccnc1	i	?	i	23µM	i	i
Cc1cc(C)n(C(=O)/C(C#N)=N/Nc2cc(Cl)cc(Cl)c2)n1	i	3.3µM	i	2.6µM	?	i
COc1cc2c(cc1OC)C(c1cc(Br)c(OC)c(OC)c1)CC(=O)N2 (stereo unspecified)	i	?	i	?	i	i
CC(=O)c1ccc(NC(=O)Nc2ccc([N+](=O)[O-])cc2)cc1	i	i	i	i	i	i
COCC1CCN(C(=O)c2ccc3oc(CCc4ccccc4)nc3c2)C1 (stereo unspecified)	i	?	i	?	i	i
S=c1nc[nH]c2c1ncn2C1CCCO1 (stereo unspecified)	i	i	4.6µM	?	i	8.2µM
COC(=O)C1=C(O)C(C(=O)OC)C(c2ccc(C)cc2)C(C#N)(C#N)C1c1ccc(C)cc1 (stereo unspecified)	i	5.17µM	i	4.11µM	i	i
Cn1c(NC(=O)c2ccc(S(=O)(=O)N3CCOCC3)cc2)cc(=O)n(C)c1=O	i	i	i	i	i	i
CN(C)CCNC(=O)CN1C(=O)COc2ccc(S(=O)(=O)N3CCCC3)cc21	i	i	nt	i	i	nt
